± gives the standard deviation of the averaged measurements. In all, about 33,000 sequences were measured (“E-score (rank enrichment, -0.5 to 0.5)”: median about -0.0075, highest 2% from about 0.23 on). This is one part of a sample in which the highest values are shown more often than they occur.
Each sequence was assayed on WT Max(13-93) synthetic (M65Nle) (assay: PBM 8-mer E-score (E-score (rank enrichment, -0.5 to 0.5)); higher = stronger preferential binding).
Description: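 Protein binding microarray (universal PBM chip covering all 10-mers in fixed probe flanks) with chemically synthesized human Max(13-93) bHLH-LZ analogs (not full-length Max) bearing noncanonical residues (hArg, Tha, Aib, Nle at 65) and aromatic Cys staples. Read-out per 8-mer (and its reverse complement): E-score (rank-based enrichment, -0.5 to 0.5) and Z-score of median probe intensity.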

Sequence	PBM 8-mer E-score
ATAGTCAG	0.0518 ± 0.079
CCGTGCTC	-0.0456 ± 0.034
CATGCTGA	0.169 ± 0.029
CTATTTAA	0.0374 ± 0.0014
AATTAATG	0.166 ± 0.16
ACTTAAAC	0.0371 ± 0.073
CATGCTTA	0.246 ± 0.045
ACATGCTC	0.272 ± 0.0055
AAACTACA	0.219 ± 0.021
AGATTGGG	0.0796 ± 0.049
AGACAACT	0.0555 ± 0.044
ACGTGTTA	0.333 ± 0.053
GATGTTTA	0.0913 ± 0.016
AACAGTGG	-0.0694 ± 0.089
CAAAAAGC	-0.0124 ± 0.093
ACGTGATA	0.373 ± 0.04
CAGCATGC	0.237 ± 0.04
CACACATA	0.0464 ± 0.029
CCGGCGTA	-0.17 ± 0.049
CGCTGCAG	-0.19 ± 0.18
AAGCTCCC	-0.171 ± 0.036
TACATGAA	0.11 ± 0.053
CGCATTAA	-0.00629 ± 0.02
ATATGTTG	0.0792 ± 0.065
GAATTCTA	-0.07 ± 0.14

Sequence	PBM 8-mer E-score
AAATATAG	0.238 ± 0.099
CACATGAA	0.1797 ± 0.00019
GTGACACA	0.0907 ± 0.1
AGCAATGC	0.12 ± 0.09
GTCTCTAA	-0.108 ± 0.17
ACACGCTG	0.0854 ± 0.074
CACTATAA	-0.0318 ± 0.027
TACGCCAA	0.0646 ± 0.021
CGCGGACA	-0.102 ± 0.039
CTATATTA	0.221 ± 0.015
ACGCATAG	0.0507 ± 0.032
AACCATTC	0.0337 ± 0.04
AAAAATAA	0.0936 ± 0.097
AGCCGCTC	-0.0773 ± 0.005
ATGACAAC	0.166 ± 0.029
GTATAAAA	0.2289 ± 0.0018
CGTGGAAC	-0.0332 ± 0.0099
ATAAGTTA	0.258 ± 0.062
TATAACCA	0.17 ± 0.0076
ATATAGTC	0.107 ± 0.0014
AGATAATA	0.131 ± 0.045
CGCAAGAA	-0.121 ± 0.097
AAACATGC	0.248 ± 0.021
ATGTTATG	0.251 ± 0.084
GCAGAAAC	0.0456 ± 0.087

Sequence	PBM 8-mer E-score
GATGTTGA	0.0902 ± 0.11
CGGGAAAC	-0.106 ± 0.079
AGCGACAT	0.113 ± 0.056
ATCAATTG	0.239 ± 0.016
CGTGCTAC	0.2 ± 0.061
AACACATT	0.13 ± 0.017
CAAAAAAC	0.161 ± 0.012
AGAAAGTA	0.204 ± 0.0097
CTGCCAAC	-0.111 ± 0.013
ACCACGTC	0.0378 ± 0.15
TATTGGCA	0.243 ± 0.034
AAGAACAC	0.156 ± 0.11
ACTTAATA	0.21 ± 0.015
AATGATCC	-0.122 ± 0.097
ATTTGTGC	0.0791 ± 0.13
AGAAGCAT	0.135 ± 0.018
CCGTGTTA	0.145 ± 0.056
AAACCACA	0.223 ± 0.0085
ATTTTGTA	0.237 ± 0.051
CTGAAGCC	-0.13 ± 0.039
ATCCGAAA	-0.03 ± 0.061
GTATATTA	0.226 ± 0.027
GCAGACCA	-0.213 ± 0.1
CCCGCTAC	0.047 ± 0.0079
ATCACGTA	0.174 ± 0.1

Sequence	PBM 8-mer E-score
AGAGGCTC	-0.129 ± 0.083
CTTAAGTA	0.0679 ± 0.077
CTGCAGAA	-0.039 ± 0.059
GGTTTGTA	-0.0081 ± 0.036
GAATAAAA	0.184 ± 0.097
ACATCATG	-0.0233 ± 0.006
ATACTAAA	0.236 ± 0.0049
ATAACAAG	0.223 ± 0.0096
CCTCGACC	-0.128 ± 0.09
AAACCCAG	-0.00534 ± 0.0017
TAAAAACA	0.25 ± 0.0036
ATGATTAA	0.0011 ± 0.15
ACACACAA	0.0899 ± 0.06
CTGCATGA	-0.175 ± 0.057
ATCTAAGG	0.00267 ± 0.011
ACGTGGCG	0.296 ± 0.05
ACGTGGCT	0.286 ± 0.018
CAACATGC	0.119 ± 0.023
AGGAAAAT	0.102 ± 0.051
AGTTATTG	0.127 ± 0.066
CGTGTGCC	0.146 ± 0.14
CCTCCCCA	0.258 ± 0.065
GACGTGTA	-0.0197 ± 0.094
CCGTGACC	-0.23 ± 0.064
AAACGCAG	-0.069 ± 0.017

Sequence	PBM 8-mer E-score
ACATAATC	0.111 ± 0.029
CAAACATA	0.143 ± 0.12
CCACCTGG	0.0162 ± 0.071
CATGCATG	0.261 ± 0.073
CTCAAGAG	-0.266 ± 0.032
CCTGATGA	-0.114 ± 0.085
TAAACATA	0.299 ± 0.0097
ATTTCCTA	0.135 ± 0.027
CGACATGC	0.18 ± 0.013
CATGTGAG	0.226 ± 0.08
TGCCGCAA	0.106 ± 0.083
CCATAACG	-0.0417 ± 0.027
ACACATGC	0.23 ± 0.089
GCGTGTCA	0.223 ± 0.019
GATAATCC	-0.0355 ± 0.034
AAGTATAT	0.0964 ± 0.13
AAATACGC	0.237 ± 0.027
AGCCCCCC	-0.14 ± 0.14
ACAGCGTG	0.235 ± 0.013
CGTATGGA	-0.00324 ± 0.07
ATAGCGAG	-0.0262 ± 0.05
GCTACGTA	0.0754 ± 0.075
CCAGCCCA	-0.176 ± 0.14
CTTATAGC	-0.0275 ± 0.032
AAGGTTCG	0.00686 ± 0.047

Sequence	PBM 8-mer E-score
AAGCATGT	0.277 ± 0.024
AGCTCAAA	-0.101 ± 0.07
GGTGTGTA	0.0087 ± 0.0056
GACGTAAA	0.0324 ± 0.088
AATGCACG	0.245 ± 0.045
CACATATG	0.185 ± 0.029
ACATGAGA	0.146 ± 0.056
CGGTGACA	-0.162 ± 0.13
GTGTTATA	0.215 ± 0.0088
AGGTGGTG	0.109 ± 0.09
TCCCGGGA	-0.251 ± 0.0053
GTTTTGTA	0.248 ± 0.031
GCACGCGC	0.171 ± 0.025
AAAATGAC	0.174 ± 0.013
AGAATAAG	-0.0395 ± 0.13
CTCAAGAA	0.026 ± 0.0068
ATGCACAG	0.108 ± 0.0019
CGATCGAG	-0.26 ± 0.069
ATCCGTAG	-0.21 ± 0.046
ATGTGTAA	0.236 ± 0.0034
ACATGTTG	0.239 ± 0.012
CAAAAAAA	0.248 ± 0.0035
CATGCACG	0.186 ± 0.11
TAAGCTTA	0.152 ± 0.0028
GAGCTGGA	-0.13 ± 0.0049

Sequence	PBM 8-mer E-score
ACTACACG	0.139 ± 0.041
CTATTCAC	-0.0152 ± 0.017
TACATACA	0.275 ± 0.015
ATGTATTA	0.225 ± 0.086
ATAAATAG	0.18 ± 0.017
AAAATTTT	0.273 ± 0.034
AATGACAG	0.103 ± 0.13
GCATGGCC	0.0853 ± 0.066
AAGCACGT	0.367 ± 0.028
GTCCCGCA	-0.141 ± 0.005
AATTCATG	0.132 ± 0.0098
TAACAAAA	0.166 ± 0.0052
CGTATTCA	-0.00816 ± 0.064
CTTTTTGC	0.046 ± 0.063
AGTCGTTC	-0.143 ± 0.11
CATAACAA	0.251 ± 0.042
ACTGGTTG	-0.086 ± 0.065
CCCCTCCA	0.186 ± 0.16
TATAATAA	0.2203 ± 0.00023
AGATAATC	-0.146 ± 0.023
GTACCAAA	0.104 ± 0.08
GTGCTTGA	-0.0248 ± 0.16
CAGCATGA	0.128 ± 0.022
CTGATTAA	0.192 ± 0.081
AGCGGAAA	-0.00668 ± 0.13

Sequence	PBM 8-mer E-score
GGCGTGCA	0.0504 ± 0.037
ATGACAAG	0.119 ± 0.12
AAGCATCC	0.0408 ± 0.066
ACCTCTAT	-0.0733 ± 0.13
ACGGGGTC	-0.061 ± 0.014
ATTGCATG	0.163 ± 0.15
GTTTGATA	0.157 ± 0.13
AGTCTGTG	-0.264 ± 0.097
AATGTGCC	-0.0182 ± 0.064
AAAAATTT	0.14 ± 0.091
CTTTCGTC	0.0247 ± 0.074
ATGGTGCG	-0.0696 ± 0.06
AATGTGGG	0.18 ± 0.032
ATTTCGTC	0.242 ± 0.011
CACGTGTC	0.4823 ± 0.0015
CCGTGGCC	-0.112 ± 0.013
ATCTTTCG	0.0243 ± 0.034
ATTAAACC	0.0834 ± 0.057
ACCAGGGA	0.0354 ± 0.19
CGGCATGC	0.124 ± 0.05
AAGTGTTG	0.2 ± 0.0011
AACATACC	0.0333 ± 0.06
GATTAATA	0.266 ± 0.022
AATAATTA	0.237 ± 0.058
CAATAATC	0.00647 ± 0.1

Sequence	PBM 8-mer E-score
CACCCGAG	-0.19 ± 0.056
CGTAAGCC	0.0338 ± 0.0056
CGTGTTTA	0.274 ± 0.019
CATTAGTA	0.0683 ± 0.015
TAAGAACA	0.243 ± 0.099
CCTAGAAC	-0.0877 ± 0.0018
GTGGAGTA	-0.0124 ± 0.029
ATCACCCC	0.117 ± 0.11
CGGGTACG	-0.133 ± 0.043
CACGCGCC	0.238 ± 0.013
AACATGGC	0.118 ± 0.02
CCATGATC	-0.0246 ± 0.092
ATGAACCA	0.145 ± 0.06
CATCAAAA	0.0623 ± 0.033
ATATGATA	0.302 ± 0.013
AAAACACA	0.128 ± 0.02
AATGAACG	0.163 ± 0.04
ATACTAAC	0.159 ± 0.022
AGGATCTG	-0.1 ± 0.11

Reference: the supplement of paper PMC12636033
